# Screens from PubChem.
# Sampled rows, rich in hits. Any-hit rate of the full collection: about 21%.
# SARS PLP yeast: inhibitors of SARS-CoV papain-like protease in yeast; S. cerevisiae expressing SARS-CoV PLpro, growth rescue; actives 0.19% (n = 330,000); AID 485353; Potency, µM (titrated, usually from 32.9 µM), inactives show at the highest dose activity, positive = growth rescue, most hits filed as activators; also: potency is read from the fitted curve at half-maximal effect; 0% is about no effect; nearly all actives have a fitted effect of over 55% in size
# Shiga inhibitor: Shiga toxin inhibition; Vero cells, Shiga toxin protein synthesis inhibition reporter; AID 2315; inhibition, % at 38.7 µM; actives 9.2% (n = 290,000); in the data active = inhibition mostly above about 28%, no sharp cut-off; inactive = mostly below about 43%; also: 0% is about no effect
# CHX counter: counter-screen hit for Shiga toxin inhibitors, cycloheximide. cell reporter, cycloheximide protein synthesis inhibition counterscreen. max response, %. actives 12% (n = 300,000); in the data active = max response mostly above about 13%, no sharp cut-off; inactive = mostly below about 14%; also: read at 38.3 µM for the half of the compounds with a filed dose; 0% is about no effect
# Pf growth 96h: inhibits malaria parasite growth, 96 h. P. falciparum luciferase reporter growth, 96 h. Potency, µM (series often up to 28.7 µM), inactives show top-dose activity change, negative = inhibition, usual class: inhibitors. actives 6.9% (n = 320,000). AID 504834; active = well fitted inhibition curve with a large enough effect; inconclusive = small, poorly fitted or top-dose-only effect, or another doubt; inactive = no such curve, though single readings can be large or run the other way; also: potency is read from the fitted curve at half-maximal effect; % is scaled to controls: 0 for no effect and ±100 for the full control effect
#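 P. falciparum expressing integrated firefly luciferase, in erythrocytes at 2% hematocrit, 0.05% parasitemia, incubated with compounds 96 h at 37 C, 5% CO2. Growth inhibition read as loss of luminescence; two-generation exposure targets delayed-death apicoplast inhibitors.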
# Pf growth 48h: inhibits P. falciparum growth in the first generation, 48 h | actives 5.9% (n = 310,000) | P. falciparum luciferase growth in erythrocytes, 48 h | AID 504832 | Potency, µM (titrated, usually from 28.7 µM), for inactives: at the top dose activity change, negative = inhibition, usual class: inhibitors; active = well fitted inhibition curve with a large enough effect; inconclusive = small, poorly fitted or top-dose-only effect, or another doubt; inactive = no such curve, though single readings can be large or run the other way; also: potency is read from the fitted curve at half-maximal effect; % is scaled to controls: 0 for no effect and ±100 for the full control effect
#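 Erythrocytes infected with P. falciparum carrying an integrated firefly luciferase reporter (2% hematocrit, 0.1% parasitemia final) were exposed to compounds in RPMI 1640 with 0.5% Albumax at 37 C, 5% CO2. Growth inhibition was scored as reduced luminescence.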
# NS1 inh: inhibitors of influenza NS1 protein function; Potency, µM (highest dose often 46.1 µM), for the others: at the top dose activity, positive = more growth; actives 0.4% (n = 270,000); also: potency is read from the fitted curve at half-maximal effect; actives are rising curves; nearly all actives have a fitted effect of over 50% in size
#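 S. cerevisiae expressing influenza A NS1, grown in glucose, washed, then diluted 1:100 into pH 6.0 -URA galactose medium with 23 nl compound. Growth recovery read as OD600; NS1-free strain serves as control.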
# * marks the source's active call; other numbers are inactive results; ? = inconclusive; / = not tested or not shown; ! = not active in a repeat; [ ] = another dose, or the depositor's remark. Unless noted, calls follow the shape of the full dose curve.
SMILES,SARS PLP yeast,Shiga inhibitor,CHX counter,Pf growth 96h,Pf growth 48h,NS1 inh
COc1ccc(NC(=O)C2CCCNC2=O)cc1 (stereo not drawn),1%,0,-3,6.6µM*,24%,0%
CC[C@@]1(c2cccc(C)c2)C(=O)N(C(=O)OC)N1C(=O)OC,5%,3,6,60%,58%,7%
Cc1cccc(OCC(=O)NCC(=O)N/N=C/c2ccc(O)cc2O)c1,7%,14,-1,?,10µM*,-3%
CCCCn1nnnc1SCC(=O)c1ccc(C)c(C)c1,-18%,19,38*,/,14%,-57%
COc1cccc(NC(=O)c2cnn(-c3ccccc3)c2C)c1,-6%,53*,32*,234%,119%,-62%
CC(C)Sc1nc2ccccc2n2cnnc12,-7%,-7,12,?,12%,-22%
COc1ccccc1C(=O)Nc1ccc(N2CCCCC2)cc1,-3%,65*,45*,109%,/,-59%
CC1(C)Cc2c(C#N)c(OCC(=O)c3ccc(Cl)cc3)nc(-c3ccco3)c2CO1,-4%,-2,-3,?,?,-16%
CCC(=O)NC(C)C(c1cccs1)N1CCOCC1 (stereo not drawn),/,/,/,/,/,10%
O=C(Nc1nnc(-c2cccs2)s1)C1CC1,6%,16,9,18%,69%,0%
COc1cccc(C(=O)/C=C/Nc2ccc(S(=O)(=O)Nc3onc(C)c3C)cc2)c1,26%,63*,44*,2%,38%,-38%
Cc1cnc(C(=O)OC(C(=O)c2ccccc2)c2ccccc2)cn1 (stereo not drawn),2%,/,/,?,-16%,/
COc1ccc(S(=O)(=O)CCc2nc3ccccc3s2)cc1,-1%,12,-2,3%,/,-14%
CC(C)(CC(=O)O)CC(=O)Nc1ccc(Cl)c(Cl)c1,0%,11,-2,81%,-4%,4%
COc1cc([N+](=O)[O-])ccc1NC(=O)COC(=O)c1c[nH]c(=O)[nH]c1=O,-5%,/,/,/,/,/
CCc1ccc(Nc2n[n+](-c3ccccc3)c(-c3cccc(C)c3)s2)cc1,3%,/,/,8.3µM*,?,/
Cc1ccc(CN2C3CCCC2CC(NC(=S)NCc2ccccc2)C3)cc1 (stereo not drawn),2%,-2,1,0%,12µM*,-3%
Cc1cc(C)n2nc(C(=O)OCC(=O)N(C)CC(=O)Nc3ccccc3Cl)nc2n1,4%,/,/,24%,8%,/
CC(=O)c1cnc2nc(SCc3ccc(Cl)cc3)nn2c1C,-9%,10,11,-12%,-22%,-34%
Cc1nc2sccn2c(=O)c1S(=O)(=O)NCc1ccccc1,0%,-2,-1,62%,23%,0%
COc1cccc(/C=C2\Oc3cc(OCC(=O)N4CCCC4)ccc3C2=O)c1OC,11%,-4,15*,10µM*,13µM*,2%
O=C(CCN1CCC(c2ccccc2)C1)c1ccc2c(c1)OCCO2 (stereo not drawn),1%,19,13*,-5%,2%,10%
Cc1cc(/C=C\c2ccccc2)nc2ccccc12,-4%,120*,30*,2%,30%,-42%
Cc1ccc(NC(=S)Nc2ccccn2)c(C)c1,-2%,82*,48*,?,58%,-7%
CC(OC(=O)C1CC1C)C(=O)Nc1ccc(Cl)cn1 (stereo not drawn),-2%,/,/,31%,?,/
SMILES,SARS PLP yeast,Shiga inhibitor,CHX counter,Pf growth 96h,Pf growth 48h,NS1 inh
O=S(=O)(Oc1ccccc1N1CCCCC1)c1ccccc1,-2%,9,7,-5%,-4%,0%
O=[N+]([O-])c1ccccc1OCCNCc1ccccc1,5%,/,16*,14%,99%,-15%
O=C(NC12CC3CC(CC(C3)C1)C2)N1CCN(C(=O)C2CCCO2)CC1 (stereo not drawn),8%,-10,11*,0%[5.75 µM],6%,-2%
C/C=C(\C)C(=O)OC1C(C)=C2C(C1OC(=O)CCCCC)C(C)(OC(C)=O)CC(OC(=O)CCC)C1(O)C2OC(=O)C1(C)O (stereo not drawn),1%,2,-7,2.9µM*,4.1µM*,0%
N#Cc1nc(-c2ccco2)oc1NCc1ccc(F)cc1,-17%,34,12,/,19%,-82%
O=C1N/C(=C/c2ccsc2)C(=O)N1c1ccccc1,-1%,47*,26*,?,79%,-1%
COc1cccc(/C=N/Nc2ncccc2[N+](=O)[O-])c1OC,-2%,-15,-4,161%,-19%,0%
NS(=O)(=O)c1ccc(CNC(=O)c2scc3c2CCCC3)cc1,0%,-9,2,?,-10%,/
C/C(=N\N1CCN(c2ccc(Cl)cc2)CC1)c1cccc([N+](=O)[O-])c1,0%,-6,-2,4%,-5%,6%
N#C/C(=C\c1ccc(N2CCCC2)c([N+](=O)[O-])c1)c1nc2ccccc2[nH]1,-5%,112*,50*,84%,?,28%
Cc1ccc(NC(=O)C(OC(=O)c2cnc(C)cn2)c2ccccc2)c([N+](=O)[O-])c1 (stereo not drawn),-3%,8,14*,18%,3%,-15%
CCCCn1c(C)c(C(=O)OCC)c2c(CN3CCCC3)c(O)ccc21,2%,18,1,4.7µM*,/,4%
COc1ccc(N(CC(=O)N/N=C/c2ccc3c(c2)OCO3)S(=O)(=O)c2ccccc2)cc1,3%,26,-3,?,3%,4%
COc1ccc(C(=O)CSc2cc(C)[nH]c(=O)n2)cc1,-1%,64*,40*,124%,17%,0%
Nn1cnnc1N/N=C/c1cc(Br)cc(Br)c1O,6%,-14,-3,70%,0%,-66%
Cc1ccc(CC(=O)Nc2nnc(-c3ccc(F)cc3)o2)c(C)c1,0%,-16,-1,-3%,7%,-4%
O=C(COc1ccc(Cl)c2cccnc12)N1CCOCC1,-3%,/,/,20%,44%,/
Cc1nc(CS(=O)(=O)c2ccccc2)cc(Sc2ccc(Cl)cc2)n1,0%,55*,27*,?,?,-9%
CCOc1cccc(C(=O)Nc2ccccc2C(=O)N2CCN(C)CC2)c1,4%,-8,0,4.7µM*,2%,12%
COc1ccc(NC(=O)C(=O)NCCCO)cc1Cl,2%,62*,24*,-10%,67%,/
COc1ccc(-c2c(-c3cc(OC)cc(OC)c3)n(C)c3ccc(-c4cnc(N)nc4)cc23)cc1,0%,/,/,/,/,/
